Source: PubChem
This is a sample that favours compounds with a hit; in the whole collection about 11% have one here.
HPGD inh = inhibitors of human 15-hydroxyprostaglandin dehydrogenase (HPGD); 4.3% of 150,000 active; purified HPGD, NADH fluorescence kinetic, PGE2 substrate; Potency, µM, inactives show top-dose activity change, negative = inhibition, most hits filed as inhibitors; P15428; further: potency means the concentration at half of the fitted maximal effect
Target sequence (P15428 whole entry, looked up): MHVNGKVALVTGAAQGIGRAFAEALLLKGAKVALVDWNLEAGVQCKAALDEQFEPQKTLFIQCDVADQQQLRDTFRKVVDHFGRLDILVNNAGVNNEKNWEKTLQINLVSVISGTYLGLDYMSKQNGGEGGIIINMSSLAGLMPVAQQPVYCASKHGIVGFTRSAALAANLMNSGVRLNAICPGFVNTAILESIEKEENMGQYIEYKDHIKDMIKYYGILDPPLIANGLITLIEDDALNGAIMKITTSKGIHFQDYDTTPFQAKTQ
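20 nM HPGD preincubated 15 min at room temperature with compound in 50 mM Tris-HCl pH 8, 0.01% Tween 20. Started with 1 mM NAD+ and 30 uM prostaglandin E2; NADH fluorescence (360/450 nm) read 5 times over 30-s intervals, last minus first.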
PNC inhibitor = perinucleolar compartment assembly inhibition; PC3M PTB-GFP, PNC prevalence imaging, 16 h; active compounds read low; activity change (PNC), negative = inhibition, % at 10 µM; 3.1% of 140,000 active;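 active means readout at or below -70, meaning at least 70% loss of cells showing the perinucleolar compartment, a nuclear body marking cancer cells; inconclusive means readout between -30 and a set limit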;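 further: plate controls were DMSO wells for no effect and camptothecin positive control wells for full effect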
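Read-out is percentage of cells bearing a perinucleolar compartment, from automated 20x imaging of fixed, Hoechst-stained PC3M PTB-GFP cells. Cells were seeded 4 h, then exposed 16 h to compound (23 nl of library stock) in duplicate plates.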
IMPase Li inh = IMPase inhibition in cells with lithium potentiation. Potency, µM (highest dose often 59.4 µM), for the others: at the top dose activity, negative = IMPase inhibition, most hits filed as inhibitors. 0.35% of 210,000 active. AID 1457. CHO-M1 cells, IP1 TR-FRET (IP-One), carbachol + lithium; active means well fitted inhibition curve with a large enough effect; inconclusive means small, poorly fitted or top-dose-only effect; inactive means no such curve, though single readings can be large or run the other way;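 further: IP1 builds up when IMPase is blocked and the TR-FRET signal falls; potency means the concentration at half of the fitted maximal effect; plate controls were basal vehicle for no effect and high inhibitor control for full effect; nearly all actives have a fitted effect of over 50% in size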
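CHO-M1, 2000 cells/well, 16–30 h culture; cpd + low Li+, 30 min 37C; lysis with d2-IP1/Eu-anti-IP1 Ab, 10 min RT; TR-FRET 665/620 ratio and 620 channel; AC50 via Hill.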
IMPase inh = IMPase inhibition in cells; 120,000 tested, under 10 active; AID 901; inhibition (IP1 accumulation), % at 46.1 µM; P97697; CHO-M1 cells, IP1 accumulation, HTRF TR-FRET ratio; active means well fitted curve in the direction sought with a large enough effect in the signal ratio, not every such curve was filed as active; inconclusive means small, poorly fitted or top-dose-only effect, or a change in a side signal; inactive means no such curve, though single readings can be large or run the other way; the % refers to the signal ratio;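 further: cells stimulated with carbachol in lithium chloride buffer; plate controls were DMSO basal wells for no effect and reference inhibitor wells for full effect; higher means more IMPase inhibition seen as more IP1 and lower FRET ratio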
Target sequence (P97697 whole entry, looked up): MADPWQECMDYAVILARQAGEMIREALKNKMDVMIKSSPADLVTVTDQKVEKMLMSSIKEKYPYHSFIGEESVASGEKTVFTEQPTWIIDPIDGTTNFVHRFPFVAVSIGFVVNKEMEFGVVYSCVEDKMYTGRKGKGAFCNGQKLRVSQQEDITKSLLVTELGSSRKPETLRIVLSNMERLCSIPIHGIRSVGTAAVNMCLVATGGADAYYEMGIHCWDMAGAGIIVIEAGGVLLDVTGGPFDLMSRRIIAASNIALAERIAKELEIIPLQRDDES
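Elevated IP1 in lysates lowers TR-FRET signal (665/620 ratio and 620 channel reported). Cells were CHO-M1, given carbachol (50 uM as added) plus 50mM LiCl, pH 7.4, 30 min, 37C; compounds titrated up to 46 uM; AC50 by Hill equation.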
ALDH1A1 inh = ALDH1A1 (human) enzyme inhibition | P00352 | Purified ALDH1A1, NADH fluorescence, propionaldehyde substrate | Potency, µM (top dose mostly 75.3 µM), for the others: at the highest dose activity, negative = inhibition, usual class: inhibitors | 7.3% of 220,000 active;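 further: potency means the concentration at half of the fitted maximal effect; plate controls were no enzyme wells and a reference inhibitor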
An asterisk follows results filed as active; ? = inconclusive; . = no result given; ! = not confirmed by another sample; [ ] = dose if it differs, or a comment. Unless noted, the call rests on the fitted dose curve; in most records, active means well fitted inhibition curve with a large enough effect (not every such curve was filed as active); inconclusive means small, poorly fitted or top-dose-only effect, or another doubt; inactive means no such curve, though single readings can be large or run the other way. Unless noted, on the % scale 0 is the no-effect control and ±100 the full control effect.

SMILES | HPGD inh | PNC inhibitor | IMPase Li inh | IMPase inh | ALDH1A1 inh
Cc1cc(C)c2nc(Cl)c(CN(Cc3ccco3)C(=O)Nc3ccccc3C)cc2c1 | ? | -90* | 7% | 10 | ?
C/C(=N\NC(=O)c1cc(C(C)C)[nH]n1)c1ccco1 | 22µM* | 5 | 4% | 2 | 3%
O=C(c1cccc(Oc2ccc([N+](=O)[O-])cc2Cl)c1)N1CCCCC1 | . | . | 5% | . | ?
CCCCC(c1nnnn1CCOC)N1CCN(CC)CC1 (configuration not stated) | -8% | -100* | 14% | -10 | 1%
Cc1ccc(C2=NC3(CCCCC3)N=C2SCC(=O)Nc2ccc3c(c2)OCCO3)cc1 | -16% | 46 | 8% | . | ?
CC1CCN(C(=S)NCCc2ccccc2)CC1 | -3% | 17 | 27%[38.3 µM] | -3 | -9%
C=C(C)CSc1nc2nc(C)c(Br)cc2[nH]1 | 14µM* | 28 | 22%[38.3 µM] | 7 | -7%
CC(=O)c1ccc(NC(=O)c2ccn(C(=O)OCC(C)C)n2)cc1 | -17% | -15 | 4% | . | -3%
CC(=O)n1cc([C@@H]2C=C(C(=O)Nc3ccccc3)O[C@H](OCCCCO)C2)c2ccccc21 | . | . | 7% | . | 13µM*
CCC(CC)NCc1ccc2c(c1)c1ccccc1n2CC | . | . | 13% | . | 20µM*
O=C(N/N=C\c1ccco1)Nc1cccc(Cl)c1 | -29% | 13 | 9% | 3 | 28µM*
COc1ccccc1N1CCN(C(=O)c2ccc(CS(=O)(=O)c3ccccc3OC)o2)CC1 | -8% | ? | ? | 2 | 18µM*
CC(C)(C)NC(=O)NC(=O)COC(=O)c1nc(-c2ccccc2)n(-c2cccc(C(F)(F)F)c2)n1 | -18% | -112* | -6% | . | 8%
CCC(CO)NC(=O)c1ccc(-c2nn(C)c(=O)c3ccccc23)cc1 (configuration not stated) | 32µM* | -12 | 19%[38.3 µM] | -5 | 12%
COC(=O)CC1C(C)(C)C(O)C2CC3=C4C=C(OC)OC(c5ccoc5)[C@]4(C)CCC3[C@@]1(C)C2=O (some centres not stated) | -6% | . | 17% | . | -5%
COC(=O)c1c(NC(=S)Nc2ccc(F)cc2[N+](=O)[O-])sc2c1CCCCC2 | . | 7 | . | -6 | 4µM*
CCOC(=O)c1c(C)c(C(=O)N2CCN(c3ccc(F)cc3)CC2)c(C)n1C | . | . | -2% | . | -7%
Cc1ccc(NC(=O)CSc2nc(N)c3c4c(sc3n2)CSC(C)(C)C4)cc1 | -29% | -93* | -4% | . | -11%
O=C(NCCc1ccncc1)Nc1ccccc1 | -15% | -100* | 0% | 6 | 14%
Cn1c(=O)c(-c2ccc(Cl)cc2)nc2cnc(N3CCOCC3)nc21 | . | . | -11% | . | ?
COC(=O)C(C(=O)NCC1CCCO1)C1CCCC1 (configuration not stated) | -7% | 43 | 32%[38.3 µM] | 7 | 6%
CCCOc1cccc(C(=O)O)c1 | -4% | ? | 15%[38.3 µM] | 11 | 5%
Cc1ccccc1NNC(N)=S | . | . | -2% | . | 22µM*
S=C(Nc1cccnc1)Nc1ccccc1Br | . | . | -1% | . | 16%
COc1ccc(NC(=O)CSc2nnc(CNC(=O)c3ccco3)n2-c2ccccc2OC)cc1 | -10% | -17 | 8%[38.3 µM] | -11 | ?
SMILES | HPGD inh | PNC inhibitor | IMPase Li inh | IMPase inh | ALDH1A1 inh
Cc1ccc(CN/C=C/C(=O)c2ccc(Br)cc2)cc1 | ? | ? | 9%[38.3 µM] | 1 | 16µM*
CC(=O)N1CCN(c2ccc(Nc3nc(C)nc4c3oc3ccccc34)cc2)CC1 | -16% | ? | 18%[38.3 µM] | 35 | ?
COc1ccc(N/C(N)=N/c2nc(CSc3ccc(Cl)cc3)cc(=O)[nH]2)cc1 | -4% | -24 | 22%[38.3 µM] | 3 | 3%
CC(C)(C)C(=O)N1CCN(c2ccc(Cl)cc2[N+](=O)[O-])CC1 | -14% | -1 | 3% | . | -3%
CC(=O)Nc1ccc(NC(=O)C2CC(=O)N(Cc3ccccc3)C2)cc1 (configuration not stated) | . | . | -4% | . | 3.5µM*
CN(C)C(=O)c1ccc(-c2cncnc2NCc2cccnc2)cc1 | . | . | 1% | . | ?
NC(=O)c1c(NC(=O)C2CCCO2)sc2c1CCCCC2 (configuration not stated) | ? | -22 | 5% | . | 20µM*
CCS(=O)(=O)Nc1ccc2[nH]c(=O)[nH]c2c1 | . | . | -1% | . | 4%
COC(=O)[C@H]1O[C@@H](c2cc(OC)c(C)c(OC)c2O)[C@H](C)[C@@H](O)[C@H]1C | -8% | . | 16% | . | 14%
CN1CCN(c2ncc3nc(-c4cc(F)cc(F)c4)c(=O)n(CCc4ccccc4)c3n2)CC1 | . | . | 14% | . | ?
O=C(NCCc1ccccc1)C(=S)N1CCCCC1 | . | . | 4% | . | 10%
O=C(c1ccccc1F)N1CCN(Cc2cccc(Cl)c2)CC1 | -1% | -8 | -3% | 10 | ?
CCOc1ccc(N2C(=O)C3Sc4[nH]c(=O)sc4C(/C=C/c4ccccc4)C3C2=O)cc1 (configuration not stated) | -20% | 13 | 7% | 0 | 11µM*
CCc1cccc2c(C(=O)CCl)c[nH]c12 | . | ? | . | -6 | 8.9µM*
NC(=O)CCCCC(N)=O | -17% | . | 15% | . | -7%
CCN(CC)CC(=O)n1c2c(c3ccccc31)CCCC2 | -10% | -100* | -10%[38.3 µM] | 2 | 32µM*
COCC(=O)N1CCC2(CC1)CCN(C(c1ccccc1)c1ccccc1)CC2 | -5% | . | 16% | . | 11%
O=C(O)CCC(=O)Nc1ccccc1Oc1ccccc1 | . | . | -2% | . | 6%
O=C(CSCC(=O)N1CCCCC1)Nc1nc(-c2cccs2)cs1 | -19% | 7 | 39%[38.3 µM] | 2 | ?
CCOC(=O)C1(CCCc2ccccc2)CCN(C(=O)c2cnc(C)cn2)CC1 | . | . | 18% | . | 4.5µM*
Cc1ccc(-n2nc(C)c(Sc3ccccc3[N+](=O)[O-])c2N)cc1 | ? | -15 | 14% | . | 10µM*
COc1ccc2c(c1)CCc1c(C(=O)N3CCCc4ccccc43)noc1-2 | -23% | -18 | 5% | 5 | 4.5µM*
O=C(CSc1nc(-c2ccccc2)cs1)NC(=O)NCc1ccco1 | -19% | -22 | 4% | 15 | ?
Cc1ccc(NS(C)(=O)=O)c(C(=O)c2ccccc2)c1 | -10% | -10 | 21%[38.3 µM] | 0 | -3%
Nc1c(-c2cccc(Cl)c2)cnn1-c1cccc(C(F)(F)F)c1 | 13µM* | 26 | 36%[38.3 µM] | 12 | -11%
